Screens as filed in PubChem.
VACV Venus inh = vaccinia inhibition (Venus reporter); Vaccinia virus Venus reporter expression, fluorescence; Potency, µM (series often up to 36.5 µM), inactives show at the top dose activity change, negative = inhibition, actives largely listed as inhibitors; 0.46% of 330,000 active; calls by dose curve; tested in A549 cells; further: potency means the concentration at half of the fitted maximal effect; nearly all actives have a fitted effect of over 30% in size
HCV inhibitor = inhibitors of hepatitis C virus infection; Huh7.5.1 HCVcc-Cre infection, luciferase reporter, 44 h; Potency, µM (titrated, usually from 41.8 µM), inactives show at the highest dose activity change, negative = inhibition, most hits filed as inhibitors; 3.4% of 340,000 active; AID 651820; further: potency means the concentration at half of the fitted maximal effect
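Cells seeded at 1,000/well and cultured 4 h, then compounds added followed by HCVcc-Cre virus (~0.5 moi). After 44 h further culture, luciferase substrate was added, plates held 15 min at room temperature, and luminescence read for 15 sec.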
FBPA Giardia inh = inhibitors of Giardia lamblia fructose-1,6-bisphosphate aldolase | A8B2U2 | purified Giardia FBPA | Potency, µM (titrated, usually from 59.6 µM), without a hit: at the highest dose activity, negative = inhibition, usual class: inhibitors | 0.71% of 290,000 active; further: potency means the concentration at half of the fitted maximal effect; nearly all actives have a fitted effect of over 55% in size
Target sequence (A8B2U2 whole entry, looked up): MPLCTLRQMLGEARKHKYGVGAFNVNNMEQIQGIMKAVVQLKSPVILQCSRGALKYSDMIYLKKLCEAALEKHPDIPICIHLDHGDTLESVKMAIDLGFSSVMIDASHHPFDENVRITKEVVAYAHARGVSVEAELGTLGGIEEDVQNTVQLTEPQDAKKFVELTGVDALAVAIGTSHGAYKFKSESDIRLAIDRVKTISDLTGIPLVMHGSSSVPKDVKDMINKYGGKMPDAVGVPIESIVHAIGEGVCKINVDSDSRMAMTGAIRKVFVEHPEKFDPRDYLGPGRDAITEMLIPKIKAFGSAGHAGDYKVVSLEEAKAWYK
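Giardia FBPA (40 nM reagent) was preincubated 10 min at RT with compound (up to 57.5 uM final), then substrate plus GAPDH/TPI/NAD/arsenate coupling system with diaphorase/resazurin was added; resorufin fluorescence (525/598 nm) was read after 20 min.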
VACV mCherry inh = vaccinia inhibition (mCherry reporter); Vaccinia virus mCherry reporter infection, fluorescence; Potency, µM (highest dose often 36.5 µM), for inactives: top-dose activity change, negative = inhibition, usual class: inhibitors; 0.63% of 310,000 active; calls by dose curve; tested in A549 cells; further: potency means the concentration at half of the fitted maximal effect; nearly all actives have a fitted effect of over 35% in size
HCMV inh = human cytomegalovirus inhibition; AID 1259415; 4.5% of 410,000 active; HFF cells, HCMV-luciferase reporter, 72 h; active compounds read low; activity change, negative = inhibition, % at 57.5 µM; in the data active means activity change below about -60%; inconclusive means no clear call, values can overlap the other calls; inactive means above about -39%
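Human foreskin fibroblasts infected with luciferase-reporter HCMV at MOI 1 PFU/cell, compounds at two doses. Luciferase measured 72 h post infection; normalized to buffer-only basal and Salinomycin (10uM) controls.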
FMDV inh = foot and mouth disease virus antiviral activity | 1.2% of 410,000 active | FMDV antiviral cell-based qHTS | Potency, µM (doses to about 57.9 µM), for inactives: at the highest dose activity change, negative = inhibition, hits mostly inhibitors; calls by dose curve; tested in HEK293T cells; further: read-out not given here; potency means the concentration at half of the fitted maximal effect; nearly all actives have a fitted effect of over 45% in size
* = called active by the depositor; i = inactive; u = inconclusive; x = not tested or not shown. Sampled rows, rich in hits. Any-hit rate of the full collection: about 7.5%. Unless noted, the call rests on the fitted dose curve; in most records, active means well fitted curve in the direction sought with a large enough effect; inconclusive means small, poorly fitted or top-dose-only effect, or another doubt; inactive means no such curve, though single readings can be large; an effect the other way counts as inactive or inconclusive. On the % scale 0 is the no-effect control and ±100 the full control effect.

SMILES | VACV Venus inh | HCV inhibitor | FBPA Giardia inh | VACV mCherry inh | HCMV inh | FMDV inh
Cn1ncc(C(=O)N=S(C)(=O)c2ccccc2)c1[N+](=O)[O-] (centres undefined) | -1.9% | 6.7% | -0.2% | i | 18.8 | -3.5%
Cc1ccc(C(=O)N2CCc3cc(CNC(=O)COc4ccccc4)ccc32)cc1 | u | x | x | i | 32.7 | -22.0%
COc1cc(OC)nc(Nc2nc(C(N)Cc3ccc(C(F)(F)F)cc3)cs2)n1 (centres undefined) | u | x | x | u | -85.2* | -23.1%
Fc1ccc(CSc2nnc(-c3ccncc3)o2)cc1 | -11.2% | 6.6% | -1.8% | -7.6% | 13.0 | 12.4%
CCCCn1c(N)c(N(CC(C)C)C(=O)c2ccc(C)c(S(=O)(=O)N3CCCCC3)c2)c(=O)[nH]c1=O | -0.5% | 10.5% | x | -14.9% | -4.8 | 9.7%
O=C1/C(=C/c2ccccc2O)SC(=S)N1Cc1cccnc1 | x | -0.6% | -0.3% | x | -78.0* | 31.6µM*
O=c1cnc2cnc(Nc3ccccc3)nc2n1C[C@H]1CCCO1 | x | x | -9.5% | x | x | -20.6%
Cc1sc2ncnc(N/N=C/c3ccc(O)cc3)c2c1C | -26.2% | 11.2µM* | -23.9% | u | -26.1 | 5.2%
COc1ccc(-c2ccc([C@H]3[C@@H]4C=CCC[C@@]4(C)C(=O)N3Cc3ccccc3)c(F)c2)cc1OC | u | u | -3.3% | u | 271.0 | u
COc1ccc(C2=Nc3ccccc3C2(O)CCN2C(=O)c3ccccc3C2=O)cc1 (centres undefined) | -2.4% | 0.891µM* | x | -21.3% | 18.6 | 11.0%
COC(=O)CSc1nc2cc(Cl)ccc2c(=O)n1C1CCCC1 | x | -18.5% | -0.4% | x | 86.2 | -21.3%
CCC(C)c1ccc(C(CC)NC(=O)C2CCCO2)cc1 (centres undefined) | x | 10µM* | -1.8% | x | -36.8 | u
Clc1cccc(-c2cccc3nccn23)c1Cl | -5.7% | x | x | -4.5% | -79.3* | -26.7%
O=C(Nc1c2c(nc3ccccc13)CCCC2)c1cccc([N+](=O)[O-])c1 | -9.4% | u | 3.4% | -3.2% | -64.2* | -19.5%
COc1ccc(-n2nc3c(c2NC(=O)CCl)CSC3)cc1 | 3.2% | -31.8% | -10.9% | i | -29.2 | 31.6µM*
CCN(CC)CCC(=O)Nc1cccc2c1C(=O)c1ccccc1C2=O | u | u | -23.1% | u | -99.2* | 5.5%
Cn1c(=O)n(Cc2ccccc2)c(=O)c2c1nc1n2CCCN1C1CCCCC1 | -16.3% | 4.9% | x | i | -37.6 | u
CCOc1cc2[nH]c(=O)n(Cc3ccc(C(=O)NCCCN4CCC(C)CC4)cc3)c(=O)c2cc1OCC | -9.0% | u | 0.0% | -12.8% | -64.4* | -8.6%
Cc1nnc(SC(=O)N2c3ccccc3Sc3ccccc32)s1 | u | u | -9.7% | 10µM* | u | x
Cc1ccc(-n2nnnc2SCC(=O)Nc2cccnc2Cl)cc1 | -20.8% | -29.9% | 2.7% | -24.7% | -11.2 | u
COc1ccc(C(=O)NCCN(C)C)c2nc3ccccc3cc12 | 6.31µM* | u | x | 1µM* | -99.7* | -11.1%
CCCc1ccc(OCc2ccc(C(=O)N/N=C/c3cccnc3)o2)cc1 | x | -17.8% | x | x | 73.8 | -2.0%
CN1CCN(CC(=O)Nc2nc3c(s2)CCCC3)CC1 | x | -6.9% | -0.3% | x | 101.2 | -11.7%
S=C(Nc1cccc2ccccc12)NN1CCOCC1 | -2.4% | 13.2% | u | -9.8% | 56.8 | 0.8%
O=C(NCC1Cc2cccc(-c3cccnc3)c2O1)c1cc(-c2ccccc2)n[nH]1 (centres undefined) | -16.1% | x | x | i | x | -12.7%
SMILES | VACV Venus inh | HCV inhibitor | FBPA Giardia inh | VACV mCherry inh | HCMV inh | FMDV inh
CCOC(=O)N1CCC(NC(=O)c2ccc3c(c2)ncn3C2CCCC2)CC1 | x | -1.1% | -0.3% | x | -68.1* | 7.8%
COc1ccccc1OCCCn1cc(C#N)c2ccccc21 | -15.9% | u | 19.9µM* | x | 29.0 | -23.5%
Cc1ccc(NC(=O)COC(=O)c2c(-c3ccccc3)noc2C)cc1 | x | u | x | x | -7.6 | -25.7%
CC(C)CN1CCC2(CC1)CCN(C(=O)c1ccco1)CC2 | x | x | 6.7% | x | x | -9.1%
COCCn1c(=O)[nH]c2cc(C(=O)OC)ccc2c1=O | x | 12.3% | 4.5% | x | -7.3 | -0.8%
O=C(c1ccc(Cn2c(=S)[nH]c3ccc(N4CCOCC4)cc3c2=O)cc1)N1CCN(c2ccc(F)cc2)CC1 | -25.1% | u | -2.4% | -17.8% | -12.7 | 41.6%
COc1cccc(/C=C(/C(=O)OCC(=O)NC2CCCCCCC2)c2ccccc2)c1 | x | 11.2µM* | 0.6% | x | u | u
COc1ccc(NC(=O)CSc2nc(SC)ns2)cc1 | u | -14.9% | x | 11.2µM* | 14.2 | 28.9%
COc1ccc(CCNC(=O)c2cccc(S(=O)(=O)N3CCCCC3)c2)cc1 | -22.4% | u | 0.9% | -6.2% | -65.7* | -18.2%
CC(C)CCN1C(=O)c2ccccc2C1c1nnnn1-c1ccc2c(c1)OCCO2 (centres undefined) | -5.2% | x | x | -13.7% | -5.6 | -6.1%
O=C(CCCN1CCOCC1)c1ccc2c(c1)OCCO2 | -17.7% | 6.1% | 0.4% | -16.3% | 82.2 | x
COc1cccc(NC(=O)CSc2nc3ccccc3nc2N2CCCC2)c1 | 1.5% | 10µM* | -12.2% | i | u | 3.2%
O=C(Nc1ccc(Oc2ccccc2)cc1)c1csc([C@@H]2C[C@H](O)[C@@H](CO)O2)n1 | -20.0% | x | x | 8.5% | -91.5* | u
Cc1nnc(SCC(=O)NC2CCCCC2)n1-c1ccccc1 | -6.2% | x | x | i | -37.4 | -9.4%
CCC(C)c1ccccc1NC(=O)C1CCCO1 (centres undefined) | -1.0% | 14.0% | 3.1% | -10.3% | 27.4 | 6.0%
CC(C)Cn1cc(NC(=O)NCc2ccc(Cl)cc2)c2ccccc2c1=O | 9.9% | x | x | -1.4% | -105.5* | -17.9%
Cc1ccc(C2(c3ccc(C)cc3)CC2C(=O)NC(C)C)cc1 (centres undefined) | -6.8% | -9.3% | 2.1% | i | -23.4 | -13.0%
CCC(=O)CC | x | x | 14.1µM* | x | x | x
CCCC(=O)Nc1ccc2c(c1)C(=O)NC2=O | -6.0% | 8.5% | -6.5% | i | u | -19.5%
COc1ccc(C(=O)NCC(c2ccc(N(C)C)cc2)N2CCc3ccccc32)cc1 (centres undefined) | 2.9% | x | x | -5.2% | -70.8* | -17.7%
Cc1nc(Sc2ccccc2)c(C#N)c(C)c1[N+](=O)[O-] | -15.6% | u | 2.2% | u | -103.1* | u
O=[N+]([O-])c1ccc(/C([O-])=C(/C(=S)NCc2ccco2)[n+]2ccccc2)cc1 | -12.6% | -9.0% | u | -9.3% | -61.0* | 17.6%
COc1ccc(-c2cn3c(n2)sc2cc(C(=O)NCc4ccccc4)ccc23)cc1 | -27.9% | x | x | u | x | -14.3%
CC(=O)c1c(C)[nH]c(C(=O)OCC(=O)Nc2cc(C)on2)c1C | x | u | -2.7% | x | 50.5 | -25.2%
